Compound activity from PubChem BioAssay.
In the library only some 17% were active in any assay of this set; here they are far more common.
HepG2 viability: kills HepG2 cells in TGF-b inhibitor counter-screen | 410,000 tested, 0.76% active | HepG2 CAGA-GFP viability, ATP luminescence, 18 h | Potency, µM (highest dose often 46.1 µM), hits mostly cytotoxic
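CellTiter-Glo luminescence gave cytotoxicity after 18 hours at 37 degrees C. The cells were HepG2 CAGA-GFP in 1% FBS DMEM, stimulated with 500 pg/mL TGF-beta after compound addition. %Activity was normalised to no-cell wells (complete cell-killing) and DMSO (no toxicity), and curves were fitted and classified.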
ATXN2 expr inh: inhibitors of ATXN2 expression. 360,000 tested, 0.72% active. Potency, µM (top dose mostly 57 µM), hits mostly inhibitors. HEK-293 ATXN2-luciferase reporter, luminescence, 24 h; further: nearly all actives have a fitted effect of over 55% in size
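qHTS (up to 57 uM final) was run with 24 h compound exposure of reporter cells at 37 °C. Each well was multiplexed: SteadyGlo luminescence measured ATXN2-luciferase expression after a fluorogenic Gly-Phe-AFC viability readout (25 uM final).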
TDP1 cell noCPT: qHTS for Inhibitors of human tyrosyl-DNA phosphodiesterase 1 (TDP1): qHTS in cells in absence of CPT. DT40 Tdp1-/- hTDP1 cells, no CPT, ATP luminescence, 48 h. Potency, µM (top dose mostly 46.2 µM), hits mostly inhibitors. 420,000 tested, 15% active; further: nearly all actives have a fitted effect of over 55% in size
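A cellular qHTS used chicken DT40 cells lacking endogenous Tdp1 but carrying stably transfected human TDP1. Compounds were applied without camptothecin, and cell growth kinetics were judged by ATP-dependent luminescence after ≥48 hr.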
TGFb inhibitor: TGF-b pathway inhibition; Potency, µM (series often up to 46.1 µM), most hits filed as inhibitors; AID 588855; HepG2 CAGA-GFP TGF-b/SMAD3 reporter, GFP fluorescence, 18 h; TGF-beta stimulated, 500 pg/mL final; 410,000 tested, 1.2% active; further: nearly all actives have a fitted effect of over 65% in size
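HEPG2 CAGA-GFP reporter cells (1000/well, DMEM with 1% FBS) received compounds, then recombinant TGF-beta at 500 pg/mL final for 18 hours at 37 degrees C. Per-cell GFP summed per well was normalised to unstimulated and stimulated DMSO controls before curve fitting.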
DT40 TDP1 CPT: growth inhibition of DT40 Tdp1-/-;hTDP1 cells with camptothecin (screen for TDP1 inhibitors) | AID 686979 | Potency, µM (top dose mostly 46.2 µM), actives largely listed as inhibitors | 420,000 tested, 12% active | chicken DT40 Tdp1-/-;hTDP1 cells + 20 nM CPT, ATP luminescence, 48 h; further: nearly all actives have a fitted effect of over 55% in size
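Chicken DT40 Tdp1-/- cells complemented with human TDP1, 400 cells/well, exposed to compounds plus 20 nM camptothecin for at least 48 h at 37 C; viability read as ATP content by CellTiter-Glo luminescence.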
ATXN viability: viability counter-screen for ATXN expression inhibitors; S2 cells (HEK-293 line with an ATXN2-luciferase reporter) viability, CellTiter-Fluor protease fluorescence, 24 h; Potency, µM (top dose mostly 56.7 µM), usual class: cytotoxic; 400,000 tested, 0.49% active; AID 651635; further: nearly all actives have a fitted effect of over 40% in size
Of the large screens only hits and unclear results are named; the others gave an inactive call. The call rests on the fitted dose curve; in most records, active means well fitted curve in the direction sought with a large enough effect; inconclusive means small, poorly fitted or top-dose-only effect, or another doubt; inactive means no such curve, though single readings can be large; an effect the other way counts as inactive or inconclusive.

CCOc1ccccc1CNC(=O)C1CCN(C(=O)N2CC(C)Oc3ccc(C)cc32)CC1 (stereo not drawn)	TDP1 cell noCPT inconclusive, DT40 TDP1 CPT 21µM, ATXN viability inconclusive
O=C(Nc1ccccc1C(=O)NC1CC1)c1ccccc1	none
Cc1nn(CSc2c(F)c(F)c(F)c(F)c2F)c(C)c1[N+](=O)[O-]	none (no result: ATXN2 expr inh, ATXN viability)
CC(=O)N1CCCC1c1nc2ccccc2n1Cc1c(F)cccc1Cl (stereo not drawn)	TDP1 cell noCPT inconclusive, DT40 TDP1 CPT inconclusive
COc1ccc(OC)c(NC(=O)Cn2ncc3c2-c2ccccc2OC3)c1	TDP1 cell noCPT inconclusive, TGFb inhibitor inconclusive, DT40 TDP1 CPT inconclusive
CCOc1cccc(-c2c(C(=O)N/N=C/c3ccc(C)o3)nnn2-c2nonc2N)c1	none
O=C(NCCC1=CCCCC1)C1CCN(S(=O)(=O)N2CCCC2)CC1	TDP1 cell noCPT inconclusive, DT40 TDP1 CPT inconclusive
O=C(Nc1ccccc1C(F)(F)F)c1cc2nc(-c3ccccc3)cc(-c3ccccc3)n2n1	none
COc1ccc(OC)c(-c2nc(CN3CCCCC3c3cccnc3)c(C)o2)c1 (stereo not drawn)	TDP1 cell noCPT inconclusive
Cc1nc2ccccc2nc1-c1csc(-c2ccccc2)n1	TDP1 cell noCPT 11µM, TGFb inhibitor inconclusive, DT40 TDP1 CPT 13µM (no result: ATXN2 expr inh, ATXN viability)
CCc1ccc(C(C)NC(=S)NC2CCCCC2)cc1 (stereo not drawn)	TDP1 cell noCPT inconclusive, TGFb inhibitor inconclusive, DT40 TDP1 CPT inconclusive
CCCCCCCCCCCCCCCC(=O)O[C@H](CC(=O)O)C[N+](C)(C)C	TDP1 cell noCPT 30µM, DT40 TDP1 CPT inconclusive (no result: HepG2 viability, ATXN2 expr inh, TGFb inhibitor, ATXN viability)
O=C(NC(=S)Nc1ccc(Oc2ccc(Cl)cc2)cc1)c1ccccc1	TDP1 cell noCPT 21µM, DT40 TDP1 CPT inconclusive
O=C(COC(=O)c1ccc(Cl)c([N+](=O)[O-])c1)NC1CCCC1	none
CN(C)CCc1c[nH]c2ccc(CS(=O)(=O)N3CCCC3)cc12	none (no result: HepG2 viability, TGFb inhibitor)
O=[N+]([O-])c1ccc2nc(/C=C/c3ccc(Cl)cc3)[nH]c2c1	ATXN2 expr inh inconclusive, TDP1 cell noCPT 18.4µM, TGFb inhibitor inconclusive, DT40 TDP1 CPT 20.6µM, ATXN viability inconclusive
Cc1nc2c(c(=O)n1CCC1=CCCCC1)c1nc3ccccc3nc1n2/N=C/c1ccco1	TDP1 cell noCPT 23.1µM, DT40 TDP1 CPT 16.4µM
c1cc(-c2ccc(N3CCOCC3)cc2)n2cnnc2c1	TDP1 cell noCPT inconclusive
Cc1c(CN(C)C(=O)/C=C/c2ccc([N+](=O)[O-])cc2)cnn1C	TDP1 cell noCPT inconclusive, DT40 TDP1 CPT 23µM
Cc1nc(SCC(=O)CC(=O)OC(C)C)c(C#N)c(C)c1C	TDP1 cell noCPT inconclusive, DT40 TDP1 CPT 21µM
COc1cc2c(cc1OC)CN(CC(=O)Nc1cccc([N+](=O)[O-])c1)CC2	TDP1 cell noCPT 16µM, DT40 TDP1 CPT inconclusive (no result: ATXN2 expr inh)
FC(F)(F)c1cc(-c2ccccc2)nc2cc(-c3ccc(Br)cc3)nn12	none
COc1ccc(C(=O)Nc2cc(-c3ccccc3)nn2-c2ccccc2F)cc1	TDP1 cell noCPT inconclusive, TGFb inhibitor inconclusive, DT40 TDP1 CPT 23µM
CSCC(=O)N1CCC(Oc2cccc(C(=O)NCc3ccccn3)c2)CC1	none
CCN(CC)c1ccc(NC(=O)CN2CCN(c3ccc(F)cc3)CC2)cc1	TDP1 cell noCPT inconclusive, DT40 TDP1 CPT inconclusive
Cc1ccc(S(=O)(=O)N2CCOC2CNC(=O)C(=O)NCCc2ccccc2)cc1 (stereo not drawn)	DT40 TDP1 CPT inconclusive
O=c1[nH]c2ccccc2cc1-c1nnn(-c2ccccc2)n1	TDP1 cell noCPT inconclusive, DT40 TDP1 CPT 16.4µM
CCCn1c(=O)c(C(=O)N/N=C/c2ccccc2F)c(O)c2ccccc21	none (no result: ATXN2 expr inh)
COc1ccc(N2CCN(S(=O)(=O)c3cc(-c4cc(C)no4)ccc3C(C)C)CC2)cc1	TDP1 cell noCPT inconclusive, DT40 TDP1 CPT inconclusive (no result: ATXN2 expr inh)
O=C(NCC1CCCO1)c1cc2ccccc2cc1O (stereo not drawn)	TDP1 cell noCPT inconclusive
